Source: PubChem (National Center for Advancing Translational Sciences (NCATS))
Only some compounds are listed: those with a hit (about 19% of all), similar ones and a draw of the others.
TGFb inhibitor = TGF-b pathway inhibition; HepG2 CAGA-GFP TGF-b/SMAD3 reporter, GFP fluorescence, 18 h; TGF-beta stimulated, 500 pg/mL final; Potency, µM (highest dose often 46.1 µM), for the others: top-dose activity, negative = inhibition, hits mostly inhibitors; 410,000 compounds, 1.2% hits; AID 588855; further: potency means the concentration at half of the fitted maximal effect; on the % scale 0 is the no-effect control and ±100 the full control effect; nearly all actives have a fitted effect of over 65% in size
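Cell-based qHTS in HEPG2 carrying a CAGA-GFP Smad reporter; compounds added before 500 pg/mL final TGF-beta, 18 h incubation at 37 degrees C, GFP fluorescence quantified per cell by imaging cytometry.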
HepG2 tox = HepG2 cytotoxicity, counter-screen for TGF-b inhibitors. HepG2 CAGA-GFP viability, ATP luminescence, 18 h. Potency, µM (titrated, usually from 46.1 µM), without a hit: top-dose activity change, negative = cytotoxicity, actives largely listed as cytotoxic. 410,000 compounds, 0.76% hits. AID 588856; further: potency means the concentration at half of the fitted maximal effect
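CellTiter-Glo luminescence gave cytotoxicity after 18 hours at 37 degrees C. The cells were HepG2 CAGA-GFP in 1% FBS DMEM, stimulated with 500 pg/mL TGF-beta after compound addition. %Activity was normalised to no-cell wells (complete cell-killing) and DMSO (no toxicity), and curves were fitted and classified.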
TDP1 inh = TDP1 (human) enzyme inhibition; recombinant TDP1, AlphaScreen DNA substrate cleavage; 350,000 compounds, 0.28% hits; AID 485290; Potency, µM (series often up to 130 µM), for inactives: at the highest dose activity change, negative = inhibition, most hits filed as inhibitors; Q9NUW8; further: potency means the concentration at half of the fitted maximal effect; on the % scale 0 is the no-effect control and ±100 the full control effect; nearly all actives have a fitted effect of over 40% in size
Target sequence (Q9NUW8 whole entry, looked up): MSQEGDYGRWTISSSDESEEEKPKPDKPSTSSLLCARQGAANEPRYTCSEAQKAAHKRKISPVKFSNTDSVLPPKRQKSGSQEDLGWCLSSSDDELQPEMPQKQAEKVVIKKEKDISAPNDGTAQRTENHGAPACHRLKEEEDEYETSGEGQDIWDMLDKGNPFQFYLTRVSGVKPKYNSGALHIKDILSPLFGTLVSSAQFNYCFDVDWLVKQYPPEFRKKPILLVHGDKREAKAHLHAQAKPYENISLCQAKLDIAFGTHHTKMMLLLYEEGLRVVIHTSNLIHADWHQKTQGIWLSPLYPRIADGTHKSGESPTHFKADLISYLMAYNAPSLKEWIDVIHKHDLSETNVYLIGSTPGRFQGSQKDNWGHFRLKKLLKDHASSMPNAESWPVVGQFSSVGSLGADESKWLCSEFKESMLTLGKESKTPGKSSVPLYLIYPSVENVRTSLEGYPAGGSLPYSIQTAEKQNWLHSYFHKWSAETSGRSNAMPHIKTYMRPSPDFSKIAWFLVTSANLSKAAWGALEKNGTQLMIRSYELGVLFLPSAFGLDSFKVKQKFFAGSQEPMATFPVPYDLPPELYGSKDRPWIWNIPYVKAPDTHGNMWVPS
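Compounds were preincubated with Tdp1 (1 nM final) for 15 min at room temperature before substrate (15 nM final) started a 5 min reaction; beads (10 ug/ml final) were then added for 10 min before AlphaScreen detection.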
DT40 TDP1 no CPT = qHTS for Inhibitors of human tyrosyl-DNA phosphodiesterase 1 (TDP1): qHTS in cells in absence of CPT | 420,000 compounds, 15% hits | DT40 Tdp1-/- hTDP1 cells, no CPT, ATP luminescence, 48 h | Potency, µM (doses to about 46.2 µM), for the others: top-dose activity change, negative = growth inhibition, usual class: inhibitors; further: potency means the concentration at half of the fitted maximal effect; on the % scale 0 is the no-effect control and ±100 the full control effect; nearly all actives have a fitted effect of over 55% in size
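Cells were dispensed at 400 per well, compounds added by pin tool, plates incubated ≥48 hr at 37 °C, then CellTiter-Glo added for 30 min at room temperature before luminescence reading. Line: DT40 Tdp1-/- complemented with hTDP1; camptothecin omitted.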
IL1B secr inh = inhibitors of inflammasome signaling (IL-1 beta secretion) | THP-1 LPS/ATP IL-1B secretion, AlphaLISA, 16 h; hits give low values | activity change, % at 57.5 µM | 360,000 compounds, 4.7% hits | AID 743279; in the data active means activity change below about -50%; inconclusive means mostly about -30% to -49%; further: on the % scale 0 is the no-effect control and ±100 the full control effect
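Secreted IL-1B measured by AlphaLISA bead assay after 16 h compound exposure of THP-1 cells; compounds (final up to 57.5 uM) added 1 h before LPS (250 ng/mL) and ATP (1.25 mM) stimulation; lower signal means less secretion.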
DT40 TDP1 CPT = growth inhibition of DT40 Tdp1-/-;hTDP1 cells with camptothecin (screen for TDP1 inhibitors); chicken DT40 Tdp1-/-;hTDP1 cells + 20 nM CPT, ATP luminescence, 48 h; 420,000 compounds, 12% hits; Potency, µM (highest dose often 46.2 µM), for the others: top-dose activity change, negative = growth inhibition, usual class: inhibitors; further: potency means the concentration at half of the fitted maximal effect; on the % scale 0 is the no-effect control and ±100 the full control effect; nearly all actives have a fitted effect of over 55% in size
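Cell growth measured by CellTiter-Glo luminescence after a minimum 48 h, 37 C compound exposure with 20 nM CPT in Tdp1-knockout DT40 cells stably expressing hTDP1, seeded 400/well; qHTS titration format.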
An asterisk follows results filed as active; ? = inconclusive; . = no result shown; ! = not active in a repeat; [ ] = remark or other dose. Unless noted, the call rests on the fitted dose curve; in most records, active means well fitted curve in the direction sought with a large enough effect; inconclusive means small, poorly fitted or top-dose-only effect, or another doubt; inactive means no such curve, though single readings can be large; an effect the other way counts as inactive or inconclusive.

SMILES | TGFb inhibitor | HepG2 tox | TDP1 inh | DT40 TDP1 no CPT | IL1B secr inh | DT40 TDP1 CPT
CS(=O)(=O)N1CCc2ccc(NC(=O)C3CCCO3)cc2C1 (configuration not stated) | -18% | -16% | 5% | 12% | 30 | 2%
Nc1nc2ccccc2cc1C(=O)NCc1ccc(-c2ccccc2)cc1 | . | . | . | 0.16µM* | 10 | 1µM*
O=C(COC(=O)CCC1CCCC1)Nc1cccc(S(=O)(=O)N2CCOCC2)c1 | 18% | -22% | . | -27% | -87* | -20%
CC(C)(CCO)Nc1ncnc2onc(-c3ccc(F)cc3)c12 | -4% | -1% | . | ? | 17 | -23%
CC(=O)Nc1ccc(N=Cc2c(O)ccc3ccccc23)cc1 | 2% | 1% | 7% | 10% | 18 | -1%
Cc1ccc(NS(=O)(=O)c2cc(C(=O)Nc3cccc([N+](=O)[O-])c3)ccc2C)cc1 | ? | -2% | -3% | ? | -80* | ?
COc1cc(N(C)C)c(OC)cc1/C=C/c1ccnc2ccccc12 | 37% | -35% | . | 10µM* | . | 10µM*
Cc1cccc(CS(=O)(=O)Cc2ccc(C(=O)NCc3ccc(F)cc3)o2)c1 | ? | -21% | 5% | ? | . | 21µM*
CCOc1ccc2nc(N3C(=O)CNC3=S)sc2c1 | ? | -1% | 10% | 6.5µM* | -97* | 16µM*
CC(C)C(Cl)=NOC(=O)Nc1ccc(F)cc1 | -11% | 20µM* | . | 2.3µM* | -100* | 1.5µM*
CCCCN(CC)S(=O)(=O)c1ccc(C(=O)N(CCCN(C)C)c2nc3cc(C)cc(C)c3s2)cc1 | ? | -178% | -6% | 23µM* | -178* | ?
CC(=O)c1cccc(NS(=O)(=O)N2CCOCC2)c1 | 0% | 7% | 2% | 7% | 11 | -2%
COC(=O)NC(c1ccc(F)cc1)C(C(C)=O)C(=O)OC (configuration not stated) | . | . | -4%[21 µM] | . | . | .
Cc1ccccc1OCCN1C(=O)c2ccccc2C1=O | -15% | 0% | -1% | -4% | 27 | -13%
C=CCn1c(C)cc(C2=NNC(=Nc3ccc(C)cc3)SC2)c1C | -1% | -11% | 0% | ? | -4 | ?
CN(C)c1ccc(S(=O)(=O)N2CCCCC2)cc1NC(=O)CCNC(=O)c1ccc(Cl)cc1 | -3% | 4% | 0% | -6% | -15 | -20%
COc1ccc(-c2csc3ncnc(N4CCN(S(=O)(=O)c5ccc(C)c(C)c5)CC4)c23)cc1 | 6% | 0% | 1% | 18µM* | 84 | ?
COc1cccc(-c2cnc3c(NC(C)=O)cc(-c4cc(OC)c(OC)c(OC)c4)cn23)c1 | 26% | -38% | . | ? | 0 | ?
Nc1nc(=S)ss1 | 5% | -14% | . | 7.3µM* | -98* | 16µM*
Cc1ccccc1NC(=O)N1CCc2cc(S(=O)(=O)N3CCC(C)CC3)ccc21 | . | 3% | 5% | -21% | . | -19%
CCC(NC(=S)NCc1ccc(F)cc1)c1ccc(C(C)C)cc1 (configuration not stated) | ? | -39% | -1%[56.1 µM] | ? | -10 | ?
COc1ccc(CNc2nc(SCc3ccccc3Cl)nc3ccccc23)cc1 | ? | 5% | 0% | 16µM* | . | ?
CC(=O)Oc1cc(C)cc2oc(=O)cc(-c3ccccc3)c12 | -28% | 0% | . | ? | 20 | -7%
CCN(CC)S(=O)(=O)c1cc(NC(=O)c2ccccc2OCc2c(C)noc2C)ccc1C | -17% | -2% | . | 16µM* | -10 | 16µM*
CC(C)(C)n1nnnc1C(c1ccnc2ccccc12)N1CCN(C/C=C/c2ccccc2)CC1 (configuration not stated) | ? | -23% | . | 16µM* | 11 | 16µM*
SMILES | TGFb inhibitor | HepG2 tox | TDP1 inh | DT40 TDP1 no CPT | IL1B secr inh | DT40 TDP1 CPT
COc1cc2c(C#CCCCO)c(-c3ccsc3)oc(=O)c2cc1OC | -10% | -13% | 3% | 9.2µM* | -21 | 23µM*
COCCNC(=S)N1CCC(NC(=O)Nc2ccc(C)cc2)CC1 | -24% | 0% | 6% | -24% | 28 | 0%
COc1ccc(C(=O)N2CCC[C@@]3(CCN(Cc4cc(C(F)(F)F)cc(C(F)(F)F)c4)C3)C2)cc1 | . | . | . | ? | . | -9%
Cn1cc(C(=O)C(=O)N2CCCC2)c2ccccc21 | -3% | 1% | . | -13% | -13 | 1%
CCOc1ccc(S(=O)(=O)NCCC(=O)N2CCN(c3ncccn3)CC2)cc1 | -6% | -1% | -8% | ? | 0 | -1%
Cn1cccc1/C=N/N1CCN(Cc2cccc3ccccc23)CC1 | ? | 1% | 13% | 13µM* | ? | ?
CCOC(=O)C1=C(CSc2nc3c(cc2C#N)CN(C)CC3)OC(N)=C(C#N)C1c1ccc(F)cc1 (configuration not stated) | 0% | -3% | -5% | ? | -2 | ?
COc1cccc(CN2CCN(Cc3[nH]c4ccccc4c3C)CC2CCO)c1 (configuration not stated) | -27% | -41% | -2% | ? | -78* | ?
Cc1ccc(C(=O)NCC(=O)OCC(=O)N(CC(C)C)c2c(N)n(Cc3ccccc3)c(=O)[nH]c2=O)s1 | -2% | -67% | . | -6% | 8 | 12%
CC[N+](CC)(CCNC(=O)C(=O)NCC[N+](CC)(CC)Cc1ccccc1Cl)Cc1ccccc1Cl | . | . | -6% | 10% | . | -9%
O=C(COC(=O)C1=COCCO1)Nc1cc(C(F)(F)F)ccc1Cl | 0% | 1% | 0% | -1% | 42 | -25%
O=C(Nc1ccccc1C(=O)Nc1nnc(C(F)(F)F)s1)c1ccccc1 | ? | -43% | 4% | 4.1µM* | . | 2.9µM*
CC(C(=O)Nc1ccc(Cl)cc1)N1C(=O)NC2(CCCC2)C1=O (configuration not stated) | 4% | -18% | 0% | 21µM* | -12 | ?
COc1ccc(CCNCc2ccc(OCc3ccccc3)cc2)cc1 | ? | -101% | . | ? | -99* | ?
O=C(CCc1nc2cccnc2n1-c1ccccc1)Nc1ccc(Cl)c(Cl)c1 | -1% | -26% | 6% | 18µM* | . | ?
CC(Sc1nncn1C)C(=O)Nc1ccc(Cl)cn1 (configuration not stated) | -1% | -17% | 1% | 2% | 18 | -3%
Cc1ccccc1N1CCN(S(=O)(=O)c2nnc(NC(=O)c3ccc(C(C)C)cc3)s2)CC1 | -8% | -20% | 5% | ? | . | ?
